# Screens from PubChem.
# The entries come from a sample that favours hits as a whole.
# YB-1 expression = YB-1 expression inhibition. U2OS, qRT-PCR YB-1 vs CDIP delta delta Cp, 16 h; stronger effect = higher value; zero = DMSO, each unit about twofold. 30,000 compounds, 0.37% hits. delta delta Cp (YB-1 minus CDIP) (test concentration not listed);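 active means delta delta Cp rounded down to an integer at or above 3, about 3 SD of DMSO wells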;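 further: higher means less YB-1 transcript or more CDIP transcript relative to DMSO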
# PD-1 reversal = activators reversing PD-1 mediated T-cell inhibition | AID 2316 | 29,000 tested, under 10 active | primary human CD4 T cells, PD-L1 beads, CellTiter-Glo 96 h | activation, % (concentration not given with the values); call rule not given here;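 further: 0% = median vehicle wells and 100% = positive control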
# ROS inducer = cancer cell ROS induction. 46,000 compounds, 2% hits. ROS induction (% of piperlongumine), % at 10 µM. U2OS ROS induction, H2DCF-DA fluorescence; in the data active means ROS induction above about 79%, passing the limit was not always enough; inconclusive means no clear call, values can overlap the other calls;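 further: 0% = DMSO vehicle median and 100% = reference compound median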
# NOMO-1 viab = STK33 inhibitor candidate reducing NOMO-1 cell viability | NOMO-1 AML viability, CellTiter-Glo luminescence, 72 h | inhibition, % (concentration not given with the values) | 37,000 compounds, 7.5% hits | AID 2330; in the data active means inhibition above about 80%; inconclusive means no clear call, values can overlap the other calls
# * = called active by the depositor; ? = inconclusive; . = no result given.
SMILES,YB-1 expression,PD-1 reversal,ROS inducer,NOMO-1 viab
COc1ccc2nc(Nc3nc(CSc4ccc(Cl)cc4)cc(=O)[nH]3)nc(C)c2c1,.,.,.,84*
C[C@H]1CN([C@@H](C)CO)C(=O)Cc2cc(NC(=O)Cc3cn(C)c4ccccc34)ccc2O[C@H]1CN(C)Cc1ccc(C(F)(F)F)cc1,-0.14,.,6,83*
C[C@H]1CN([C@@H](C)CO)C(=O)c2cc(NC(=O)Nc3ccc(C(F)(F)F)cc3)ccc2O[C@@H]1CN(C)Cc1ccc(Oc2ccccc2)cc1,0.15,1,12,48
C[C@@H]1CN([C@@H](C)CO)C(=O)c2cccc(NC(=O)Nc3ccccc3)c2O[C@@H]1CN(C)S(C)(=O)=O,0.24,-1,25,1
COc1ccc(CN(C)C[C@@H]2Oc3ccc(NC(=O)C4CC4)cc3CC(=O)N([C@H](C)CO)C[C@@H]2C)cc1,0.57,.,104*,0
Cc1cc(C)c(C)c(S(=O)(=O)NCc2ccc(C(=O)Nc3ccncc3)cc2)c1C,.,-9,19,103*
C[C@@H]1CN([C@H](C)CO)C(=O)Cc2cc(NC(=O)CCCCCC(=O)Nc3ccccc3N)ccc2O[C@H]1CN(C)Cc1ccc(Oc2ccccc2)cc1,-0.076,2,40,125*
C[C@H]1CN([C@@H](C)CO)C(=O)c2cccc(N(C)C)c2O[C@H]1CN(C)Cc1ccc(C(=O)Nc2ccccc2N)cc1,-0.2,-1,8,126*
O=c1[nH]nc(SCc2nnc(-c3ccc(Cl)cc3)o2)n1C1CCCCC1,.,.,-1,.
Cc1sc2ncn(CC(=O)Nc3cccc(C(F)(F)F)c3)c(=O)c2c1-c1ccc(Cl)cc1,.,-2,4,46
Cc1cc(C)nc(SCC(=O)N2CCN(c3nnc(-c4ccccc4)c4ccccc34)CC2)n1,.,0,9,-10
CCc1ccc(C(Nc2ccccn2)c2ccc3ccc(C)nc3c2O)cc1 (configuration not stated),.,.,.,110*
C[C@@H]1CCCCO[C@@H](CN(C)Cc2ccccc2)[C@@H](C)CN([C@H](C)CO)C(=O)c2cc(NC(=O)Nc3cccc4ccccc34)ccc2O1,0.053,2,21,35
C[C@H]1CN([C@@H](C)CO)C(=O)c2cc(N(C)C)ccc2O[C@@H]1CN(C)Cc1ccc(C(=O)Nc2ccccc2N)cc1,-1.2,-2,42,112*
COc1ccc2nc(C)cc(Nc3ccccc3)c2c1,.,.,27,.
C[C@H]1CN([C@@H](C)CO)C(=O)c2cccc(NC(=O)c3nc4ccccc4s3)c2O[C@@H]1CN(C)Cc1ccc(Cl)c(Cl)c1,-0.15,-6,32,86*
N#Cc1c(C(F)(F)F)cc(-c2cccs2)nc1SCC(O)CN1CCSCC1 (configuration not stated),.,-3,75,35
C[C@@H]1CN([C@@H](C)CO)C(=O)c2cc(NC(=O)Nc3ccc(C(F)(F)F)cc3)ccc2O[C@@H]1CN(C)Cc1ccc2c(c1)OCO2,0.021,-2,1,112*
COc1ccc(OC)c(NS(=O)(=O)c2cc(OC)ccc2OC)c1,.,-1,-10,16
CC(=O)OC[C@]12[C@H](OC(C)=O)[C@H](OC(C)=O)[C@@H]3[C@@H](OC(C)=O)[C@@]14O[C@@]3(C)COC(=O)c1cnccc1CC[C@H](C)C(=O)O[C@@]4(C)[C@@H](O)[C@H](O)[C@@H]2OC(C)=O,-0.61,-3,32,119*
COc1ccc(S(=O)(=O)Nc2ccc3c(c2)CC(=O)N([C@H](C)CO)C[C@H](C)[C@H](CN(C)Cc2ccc(C(=O)Nc4ccccc4N)cc2)O3)cc1,-0.16,1,12,140*
COc1ccc(CN(C)C[C@H]2Oc3ccc(NC(=O)Nc4ccc(OC)cc4)cc3C(=O)N([C@@H](C)CO)C[C@H]2C)cc1,0.11,0,6,29
C[C@@H]1CN([C@H](C)CO)C(=O)c2cccc(NC(=O)c3nc4ccccc4s3)c2O[C@@H]1CN(C)Cc1ccccc1,0.11,.,5,55
O=C(Cc1ccc(Br)cc1)Nc1nccs1,.,.,-19,.
C=C1CCC2[C@](C)(CO)[C@H](O)CC[C@@]2(C)[C@@H]1C/C=C1/C(=O)OC[C@H]1O (some centres not stated),-0.044,-48,6,98*
SMILES,YB-1 expression,PD-1 reversal,ROS inducer,NOMO-1 viab
C[C@@H]1CN([C@H](C)CO)C(=O)Cc2cc(NC(=O)Cc3cn(C)c4ccccc34)ccc2O[C@H]1CN(C)Cc1ccc(C(F)(F)F)cc1,0.00043,-4,20,133*
O=C(CCCCCCC(=O)Nc1ccccc1O)N/N=C/c1ccc[nH]1,-0.49,.,22,.
C[C@@H]1CN([C@@H](C)CO)C(=O)Cc2cc(NS(=O)(=O)c3ccc(F)cc3)ccc2O[C@@H]1CN(C)Cc1ccc(C(F)(F)F)cc1,0.017,-3,28,103*
CCN1C(=O)c2cccc3c(S(=O)(=O)N4CCCC4C(=O)O)ccc1c23 (configuration not stated),.,1,-6,-8
C[C@H]1CN([C@@H](C)CO)C(=O)Cc2cc(NS(=O)(=O)c3ccc(F)cc3)ccc2O[C@@H]1CN(C)Cc1ccc(C(F)(F)F)cc1,0.00088,.,146*,90*
C[C@@H]1CN([C@H](C)CO)C(=O)c2cc(NC(=O)NC3CCCCC3)ccc2O[C@H]1CN(C)Cc1ccncc1,-0.19,0,-1,8
c1cc(-c2nc3ccccc3s2)nc(-c2nc3ccccc3s2)c1,-0.5,0,-15,15
C[C@H](CO)N1C[C@H](C)[C@H](CN(C)CC2CCCCC2)Oc2ccc(NC(=O)Nc3ccc(C(F)(F)F)cc3)cc2C1=O,-0.14,-6,46,116*
C[C@H](CO)N1C[C@H](C)[C@@H](CN(C)Cc2ccc(Cl)c(Cl)c2)Oc2ccc(NC(=O)Cc3cn(C)c4ccccc34)cc2C1=O,0.098,-2,152*,61
Cc1ccc(S(=O)(=O)N(C)C[C@H]2Oc3c(NC(=O)Nc4ccc(C(F)(F)F)cc4)cccc3C(=O)N([C@@H](C)CO)C[C@H]2C)cc1,-0.21,-7,38,119*
O=C(Nc1cccc(F)c1)C1CCN(c2ncnc3c2sc2cccc(F)c23)CC1,.,.,111*,.
C[C@H](CO)N1C[C@H](C)[C@H](CN(C)C(=O)Nc2ccc(C(F)(F)F)cc2)Oc2ccc(NC(=O)Nc3ccc(C(F)(F)F)cc3)cc2C1=O,-0.074,-2,22,74
C[C@@H]1CN([C@@H](C)CO)C(=O)c2cc(NC(=O)Nc3cccc4ccccc34)ccc2O[C@@H]1CN(C)Cc1ccc(Oc2ccccc2)cc1,-0.32,.,-2,114*
O=C(Oc1cccc2cccnc12)N1c2ccccc2Sc2ccccc21,.,.,10,.
C[C@@H]1CCCCO[C@@H](CN(C)C(=O)C2CCCCC2)[C@@H](C)CN([C@H](C)CO)C(=O)c2cc(NS(=O)(=O)c3cccs3)ccc2O1,-0.24,.,109*,52
O=C(Oc1cccc2ccccc12)c1ccccc1,-0.4,-1,-4,40
COC(=O)CCCCCCC(=O)N/N=C/c1c(F)c(F)c(F)c(F)c1F,0.03,.,266*,.
O=C(COc1ccc2ccccc2c1Br)Nc1ccccc1C(=O)N1CCCCC1,.,0,-3,34
CS(=O)(=O)N(CC(=O)Nc1ccc(C(F)(F)F)cc1)c1ccc(Oc2ccccc2)cc1,.,-3,.,109*
COc1ccc(CN(C)C[C@H]2Oc3ccc(NC(=O)Nc4ccc(OC)cc4)cc3C(=O)N([C@@H](C)CO)C[C@@H]2C)cc1,-0.044,.,-3,13
C[C@@H]1CN([C@H](C)CO)C(=O)Cc2cc(NC(=O)Cc3cn(C)c4ccccc34)ccc2O[C@H]1CN(C)Cc1ccc(-c2ccccc2)cc1,-0.18,-3,17,?
